The entries come from a sample that favours hits as a whole. No count for the full screen is at hand. A number with no mark means an inactive call.

The test system of the assay is T1, Caupolican (Caup) homeodomain DNA-binding domain.
T1 sequence: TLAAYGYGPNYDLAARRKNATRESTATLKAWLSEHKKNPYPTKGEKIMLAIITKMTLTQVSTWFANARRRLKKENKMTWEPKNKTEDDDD
Put plainly: PBM E-score (8-mer, recovered from the published 9-mer minima) (E-score (dimensionless, -0.5 to 0.5)); Drosophila protein; higher = stronger relative binding preference, active = 0.31 or more. As to the method:
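Protein binding microarray (PBM): in vitro transcribed/translated Caupolican (Caup) homeodomain DNA-binding domain (residues 214-303) applied at 100 nM to a universal 8-mer PBM array (Agilent AMADID 015681). The 8-mer enrichment score (E-score, range -0.5 to 0.5) was computed, and each 9-mer score is the minimum E-score of its two constituent 8-mers. The E-score is the same for a 9-mer and its reverse complement; 0.31 is the stated binding threshold.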
TAGAAATA: the “PBM E-score” value was 0.1.
Turning to CTGTCACA, the “PBM E-score” value was 0.167.
For ATCTCTGG, the “PBM E-score” value was -0.00282.
With AACTTGTG the figure was 0.147; with AATGTAAC, 0.295; with ATGTTACC, 0.331 (active).
Take ATCATGAA: the “PBM E-score” value was 0.0136.
On to ACCCGGGC, for which the “PBM E-score” value is -0.196.
As to CACACATG, the “PBM E-score” value is 0.192.
For the sequence ATCTAGTG, the “PBM E-score” value was 0.0489.
Turning to CAAGTATC, the “PBM E-score” value is 0.148.
For GATGTTCC, the “PBM E-score” value is 0.281.
With CTTGGGTA the figure was -0.0204.
With ATGTTGCC the figure was 0.121; with ACGAGGTG, 0.0761.
For GGCATGTA, the “PBM E-score” value is 0.378 (active).
For AGCATACA, the “PBM E-score” value was 0.202.
With ACCCCGCA the figure was -0.142; with AGATATCC, 0.0875.
With ATATAACC the figure was 0.0533.
CGCACAAC: the “PBM E-score” value was 0.0805.
With TACGTGGA the figure was -0.086; with CTGGGCTC, -0.186; with CATAGCCG, -0.0066.
Regarding AGAGCCTA, the “PBM E-score” value was -0.0924.
As for ATTACAAT, the “PBM E-score” value was 0.298.
Consider AACGACAG, for which the “PBM E-score” value is 0.164.
With CATACATG, the “PBM E-score” value was 0.44 (active).
With CTCTGTTA, the “PBM E-score” value is 0.107.
With GAGTAGTA the figure was 0.0893; with ATAATGCC, 0.0429.
Take ATGCTGGG: the “PBM E-score” value was -0.069.
With ATGAGCTC the figure was -0.0796.
With CTCACAGC the figure was -0.124; with CAATGTAC, 0.287; with CATGAAGA, 0.0832.
With ACAACATC the figure was 0.356 (active); with GTCTTGAA, 0.0106; with ACGTGTTA, 0.33 (active).
For the sequence ATTATGTG, the “PBM E-score” value is 0.197.
As to AACACGAC, the “PBM E-score” value was 0.321 (active).
With AACAACAC the figure was 0.392 (active); with TGTAACAA, 0.405 (active); with AAGATGTA, 0.298.
Take GCGTAGTA: the “PBM E-score” value was 0.0285.
Take CATTTCAA: the “PBM E-score” value is 0.154.
With ACTTCGAT the figure was 0.0903; with ACCGCGTC, -0.0819.
Regarding AGTTACAT, the “PBM E-score” value was 0.319 (active).
As to AGCCATAA, the “PBM E-score” value is 0.0213.
AACGAGGA: the “PBM E-score” value was 0.0777.
Regarding TGAACACA, the “PBM E-score” value was 0.309.
With TGAGTACA, the “PBM E-score” value was 0.265.
On to GAGTTTGA, for which the “PBM E-score” value was 0.0834.
As for CATCTGGG, the “PBM E-score” value is -0.0619.
CATGTTAG: the “PBM E-score” value is 0.408 (active).
As to GCCATGTA, the “PBM E-score” value was 0.346 (active).
